Results on 6 compounds are retold here after PubChem BioAssay (NCATS).

Inconclusive results are not listed. A number with no mark means an inactive call. Calls of active or inactive are those of the source. The call rests on the fitted dose curve; in most records, active means well fitted curve in the direction sought with a large enough effect; inconclusive means small, poorly fitted or top-dose-only effect, or another doubt; inactive means no such curve, though single readings can be large; an effect the other way counts as inactive or inconclusive.

Experiment [1] in a line: Panc-1005 Cancer Cell Toxicity qHTS against the NCATS CANVASS Library (AID 1347349). Further: series mostly up to about 38 µM; nearly all actives have a fitted effect of over 60% in size. Summed up:
(§1)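 1000 cells/well seeded and rested 4 h at 37 °C before pin transfer of compounds in an 11-pnt series. Exposure 72 h at 37 °C/5% CO2; viability by CellTiter-Glo luminescence after 15 min at room temperature.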
On the technique in general: qHTS replaces the single test concentration by a dilution series.

Experiment [2] is described as follows: SW1088 Cancer Cell Toxicity qHTS against the NCATS CANVASS Library (AID 1347350). Further: nearly all actives have a fitted effect of over 75% in size. The procedure, abridged:
as §1

A short description of experiment [3]: COV-362 Cancer Cell Toxicity qHTS against the NCATS CANVASS Library (AID 1347352). Further: series mostly up to about 38 µM. The procedure, abridged: (§2)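 qHTS cytotoxicity: compounds tested in 11 concentrations on 1000 seeded cells per well over 72 h; bortezomib served as control; signal from CellTiter-Glo luminescence.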
The nature of experiment [4]: A2780 Cisplatin Sensitive Ovarian Cancer Cell Toxicity qHTS against the NCATS CANVASS Library (AID 1347353). Further: nearly all actives have a fitted effect of over 60% in size. Further: potency means the concentration at half of the fitted maximal effect. The procedure, abridged: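 Seventy-two-hour exposure of cisplatin-sensitive A2780 ovarian cells to an 11-concentration qHTS series; cytotoxicity is inferred from loss of ATPLite luminescence. Bortezomib titration served as positive control.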
Experiment [5] is described as follows: UWB1.289-WTBRCA1 Cancer Cell Toxicity qHTS against the NCATS CANVASS Library (AID 1347354). Summed up:
as §2

The nature of experiment [6]: HEK-293 Cancer Cell Toxicity qHTS against the NCATS CANVASS Library (AID 1347355). Further: series mostly up to about 46 µM; nearly all actives have a fitted effect of over 65% in size. Summed up:
as §2

The test system of experiment [7] is NAD(P)H diaphorase (Clostridium kluyveri). As to the kind of experiment: Diaphorse counterscreen qHTS: Assay Interference Panel against the NCATS CANVASS Library (AID 1347362). The procedure, abridged:
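Counterscreen for coupling-enzyme interference: resorufin fluorescence from resazurin/NADH turnover, read after 5 min at room temperature. Compounds were tested over an 11-point series after 15 min dark preincubation with diaphorase in PBS-Tween.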
A general note: Counterscreens check selectivity or assay interference.

A short description of experiment [8]: SDT Cancer Cell Toxicity qHTS against the NCATS CANVASS Library (AID 1347365).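 Further: SDT canine glioma cells 500 per well in 1536 well plates; series mostly up to about 46 µM; nearly all actives have a fitted effect of over 60% in size.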 The procedure, abridged:
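Dispense 500 SDT cells per well; pin-transfer compounds; incubate 72 hr at 37C, 5% CO2, 95% RH; add CellTiterGlo and read luminescence.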

Experiment [9] can be described thus: G06 Cancer Cell Toxicity qHTS against the NCATS CANVASS Library (AID 1347368). Further: series mostly up to about 46 µM; nearly all actives have a fitted effect of over 60% in size. The procedure, abridged: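 Cytotoxicity toward canine glioma G06 cells is scored from cellular ATP via luminescence after 72 hr compound exposure at 500 cells/well.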
Experiment [10] has as its target Nuclear receptor subfamily 1 group I member 3 (Homo sapiens) (UniProt Q14994). As to the kind of experiment: qHTS for Constitutive Androstane Receptor (CAR) Antagonist screened against the NCATS CANVASS Library (AID 1347372).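 Further: cells stimulated with 50 nM CITCO agonist so inhibition reflects antagonism; luciferase from CYP2B6 promoter reporter driven by hCAR in HepG2 cells; series mostly up to about 46 µM.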 Summed up: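 HepG2-CYP2B6-hCAR double-stable cells plated, 4hr attach; cpd pin-transferred; CITCO 50 nM final; 24hr 37C/5% CO2; CellTiter-Fluor 1hr (fluorescence), then ONE-Glo luminescence.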

A short description of experiment [11]: qHTS for Hypoxia signaling pathway (HIF-1) agonists against the NCATS CANVASS Library (AID 1347375). Summed up: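 Inducers of HIF-1 signaling were detected in ME-180 cells bearing an HRE-driven beta-lactamase reporter after 17 h compound exposure. Activity came from CCF4-AM FRET emission ratio (460/530 nm) in qHTS format.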
Experiment [12] can be described thus: DH5-alpha competent E. coli microbial cell viability qHTS against the NCATS CANVASS Library (AID 1347377). The following applies: outcome: dose series up to 46.1 µM unless noted. The procedure, abridged:
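Cell viability of competent DH5-alpha E. coli is scored from ATP content by luminescence. Cells sit overnight at 37C with compound across an 11-point concentration series.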

A short description of experiment [13]: qHTS for Activators of p53 Stress Response Pathway screened against the NCATS CANVASS Library (AID 1347388). The procedure, abridged:
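Beta-lactamase reporter driven by p53 response elements in HCT-116 cells, read as the 460 nm/530 nm emission ratio after CCF4 loading, following 16 h of exposure to an 11-point series. Cell viability was measured in the same wells by CellTiter-Glo luminescence.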

Experiment [14] can be described thus: qHTS for activators of Nrf2/ARE signaling pathway screened against the NCATS CANVASS Library (AID 1347391). Further: nearly all actives have a fitted effect of over 60% in size. Further: potency means the concentration at half of the fitted maximal effect. The procedure, abridged:
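Cells carrying an ARE-driven beta-lactamase reporter (HepG2 background) are dosed for 16 h, then stained with CCF4. Cell viability in the same wells is measured by CellTiter-Glo luminescence.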

The nature of experiment [15]: qHTS for activators of dead-cell proteases activity screened against the NCATS CANVASS Library (AID 1347392).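 Further: luminescence from protease leaking out of membrane-damaged cells cleaving impermeant substrate; rising signal means more cytotoxicity.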 The procedure, abridged: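 Compounds are pin-transferred onto attached HepG2 cells, giving 11 final concentrations. After 5 h at 37C, AAF-aminoluciferin reagent is added and luminescence is recorded at room temperature.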
Experiment [16] in a line: Redox Reaction Profiling qHTS: Assay Interference Panel against the NCATS CANVASS Library (AID 1347401). Summed up:
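Cell-free redox surrogate: 5 uM resazurin + 200 uM DTT, 50 mM HEPES pH 7.3/50 mM NaCl; cpds pinned, 11-pt qHTS; Ex525/Em598 read t0 and t=15 min, dark.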

Experiment [17] in a line: KB-8-5-11 Cancer Cell Toxicity qHTS against the NCATS CANVASS Library (AID 1347364). Further: nearly all actives have a fitted effect of over 75% in size. The procedure, abridged: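 Natural products were titrated in 11 points onto KB-8-5-11 cells, 500 per well, and cytotoxicity was scored from CellTiter-Glo luminescence after 72 hr culture.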
Experiment [18] in a line: qHTS for inhibitors of Wild type Zika virus screened against the NCATS CANVASS Library (AID 1347396).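 Further: ATP luminescence of surviving cells so rescue from viral cell killing; series mostly up to about 46 µM.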 The procedure, abridged:
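Luminescent CellTiter Glo read-out of virus-induced cytotoxicity, 72 h post-infection, in Vero 766 cells. Compounds were tested at 11 concentrations; uninfected, vehicle-treated wells defined 100% inhibition.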

The test system of experiment [19] is Zika virus NS2B-NS3 protease (linked construct). As to the kind of experiment: Primary screen NINDS Rhodamine qHTS for Zika virus inhibitors (AID 1347160). Further: potency means the concentration at half of the fitted maximal effect; nearly all actives have a fitted effect of over 55% in size. The procedure, abridged: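 In 10 mM Tris-HCl pH 8.0 containing 0.01% Tween 20, linked NS2B-NS3 protease (25 nM final) is exposed to test compounds for 15 min. Cleavage of 1.5 microM Rhodamine110 substrate is tracked by fluorescence over 15 min.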

Experiment [20] in a line: qHTS assay for small molecule disruptors of mitochondrial membrane potential screened against the NCATS CANVASS Library (AID 1347389). Summed up: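 Compounds tested in 11-point qHTS series on HepG2 cells for 1 hr; membrane-potential dye added for 30 min at 37C. Lower red-to-green ratio indicates loss of potential.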

Sequence of Nuclear receptor subfamily 1 group I member 3 (Homo sapiens) (Q14994 whole entry, looked up): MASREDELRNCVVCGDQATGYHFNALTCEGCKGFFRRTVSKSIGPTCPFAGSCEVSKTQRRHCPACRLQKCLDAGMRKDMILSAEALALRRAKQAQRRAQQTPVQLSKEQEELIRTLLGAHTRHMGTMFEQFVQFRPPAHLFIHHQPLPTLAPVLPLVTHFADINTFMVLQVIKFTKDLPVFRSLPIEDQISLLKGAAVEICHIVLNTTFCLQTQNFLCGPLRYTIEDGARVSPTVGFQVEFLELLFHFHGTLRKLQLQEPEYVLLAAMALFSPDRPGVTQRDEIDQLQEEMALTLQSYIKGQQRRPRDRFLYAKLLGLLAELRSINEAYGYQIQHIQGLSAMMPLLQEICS

For `COc1c(O)cc2oc(-c3ccccc3)cc(=O)c2c1O`, the Potency result in experiment [1], in [2], in experiment [3], in experiment [5], in experiment [6] and in experiment [7] was “inactive” throughout. The Potency entry in experiment [8], in experiment [9], in [10], in [11], in [13] and in experiment [15] was “inactive” in each case. Besides, in experiment [16], the Potency result was “inactive”. For the same compound, the Potency in experiment [4] is 20.9 µM (active); in experiment [14], 13.2 µM (active). Besides, the outcome in experiment [12] was inactive.
Regarding `CC(=O)O[C@H]1CC[C@@]2(C)C(CC[C@]3(C)C2CC=C2C4CC(C)(C)CC[C@]4(C)CC[C@]23C)C1(C)C` (stereo partly specified), the Potency result in [1], in experiment [2], in experiment [3], in experiment [4], in experiment [5] and in [6] was “inactive” each time. In addition, the Potency entry in experiment [7], in [17], in [8], in experiment [9], in experiment [10] and in experiment [11] was “inactive” in each case. In addition, the Potency entry in [13], in experiment [14], in [15], in experiment [18] and in experiment [16] was “inactive” each time. The result in experiment [12] was inactive.
As for `C=C1C[C@@]23C=CC(=O)[C@@](C)(CCC(=O)Nc4c(O)ccc(C(=O)O)c4O)C2C[C@@H]1CC3O` (stereo partly specified), in [19], the Potency was 49.3 µM (active). Besides, the Potency result in experiment [2], in experiment [3], in [4], in experiment [5], in [6] and in experiment [7] was “inactive” throughout. The Potency entry in [17], in experiment [8], in experiment [9], in [10], in [11] and in [13] was “inactive” in each case. Also, the Potency entry in experiment [20], in experiment [14], in experiment [15], in [18] and in [16] was “inactive” each time. The outcome in experiment [12] was inactive.
On to `C=C(NC(=O)c1csc(-c2nc3c(cc2O)-c2nc(cs2)C(=O)NC(C(C)O)C(=O)N/C(=C(\C)O)c2nc(cs2)C(=O)NC2c4nc(cs4)C(=O)NC(COC(=O)c4c5c6c(cccc6n4O)COC(=O)[C@@H](OC4C[C@](C)(O)[C@H](N(C)C)[C@H](C)O4)C2OC5)c2nc-3cs2)n1)C(N)=O` (stereo partly specified), for which the Potency entry in experiment [1], in [2], in experiment [3], in experiment [4], in experiment [5] and in experiment [7] was “inactive” each time. Also, the Potency result in experiment [17], in [10], in experiment [14], in experiment [15] and in [18] was “inactive” in each case. Further, the outcome in experiment [12] was inactive.
Take `CCCCCCC[C@@H](C/C=C/CCC(=O)NCCc1c[nH]c2ccccc12)OC`: in experiment [19], the Potency was 49.3 µM (active). Also, the Potency entry in experiment [1], in experiment [3], in [4], in [5], in [7] and in [17] was “inactive” throughout. Further, the Potency result in experiment [9], in [10], in [11], in [13], in experiment [14] and in [15] was “inactive” throughout. In addition, the Potency result in experiment [16] was “inactive”.
With `C=C1C[C@@]23C=CC(=O)[C@@](C)(CCC(=O)Nc4c(O)ccc(C(=O)O)c4O)C2C[C@@H]1CC3` (stereo partly specified), the Potency result in [1], in [2], in [3], in experiment [4], in experiment [5] and in experiment [6] was “inactive” each time. Moreover, the Potency result in experiment [7], in experiment [17], in experiment [8], in experiment [10], in [11] and in experiment [13] was “inactive” in each case. Besides, the Potency entry in experiment [20], in [15], in experiment [18] and in [16] was “inactive” throughout. The Potency in experiment [14] was 18.6 µM (active).
